# Measured values from PubChem BioAssay AID778 (Sanford-Burnham Center for Chemical Genomics, 2007).
# About 20,000 (21%) of roughly 96,000 compounds were called active. These entries were drawn from the full list. Unmarked numbers belong to inactive results.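 The calls were made as follows: active = CYP2C19 inhibition above a set limit at 5 µM in the primary screen (cut at about 50% in these data); inactive = the rest.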
# Molecular target: Cytochrome P450 2C19 (Homo sapiens) (UniProt P33261)
# Test: blockers of cytochrome P450 2C19 activity – biochemical, luminescence, ADME assay, primary screen (AID 778);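 also: plate controls were negative control wells for no effect and 2.5 mM tranylcypromine positive control for full effect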
# Conditions: CYP2C19 Supersomes, luciferin-H EGE luminescence, 30 min; at 5 µM; hits give high values
# Chain of Cytochrome P450 2C19 (Homo sapiens) (P33261 whole entry, looked up): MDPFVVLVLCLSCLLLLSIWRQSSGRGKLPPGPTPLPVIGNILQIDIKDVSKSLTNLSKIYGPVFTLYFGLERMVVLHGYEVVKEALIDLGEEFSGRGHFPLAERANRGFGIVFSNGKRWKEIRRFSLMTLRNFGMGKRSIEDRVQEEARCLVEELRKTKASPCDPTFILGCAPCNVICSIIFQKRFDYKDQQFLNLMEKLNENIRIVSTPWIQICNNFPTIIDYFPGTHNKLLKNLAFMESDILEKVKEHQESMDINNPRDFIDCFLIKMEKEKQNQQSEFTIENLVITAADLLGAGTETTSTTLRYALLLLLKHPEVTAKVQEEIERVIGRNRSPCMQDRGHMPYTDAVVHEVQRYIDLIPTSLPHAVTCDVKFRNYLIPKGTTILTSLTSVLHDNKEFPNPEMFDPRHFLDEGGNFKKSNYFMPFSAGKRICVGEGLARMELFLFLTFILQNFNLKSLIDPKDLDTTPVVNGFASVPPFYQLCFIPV
row,SMILES,inhibition
1,Cc1ccc2nc(NC(=O)C3CCN(S(=O)(=O)c4ccc5c(c4)oc(=O)n5C)CC3)sc2c1,6.1%
2,CC12C(=O)N(n3cnnc3)C(=O)C1C1C=CC2C1 (stereo not given),-13.7%
3,Cc1ccc(S(=O)(=O)C2(S(=O)(=O)c3ccc(C)cc3)CCCC2)cc1,83.3% (active)
4,O=C(Nc1cccc2c1CCCC2)C1CCN(C(=O)NC2CCCCC2)CC1,2.3%
5,Cc1nn(C)c(C)c1S(=O)(=O)N1CCc2ccccc21,43.3%
6,N#Cc1ccc(Oc2cc(C(F)(F)F)nc(-c3ccccn3)n2)cc1,6.7%
7,O=C(NCCCCO)C(F)(F)C(F)(F)C(F)(F)C(=O)NCCCCO,9.4%
8,Cc1ccc(NC(=O)c2cc(-c3ccc(C)o3)nc3ccccc23)nc1,-3.9%
9,O=C(CN1C(=O)CC(c2ccccc2)=Nc2ccccc21)NC1CCCCC1,52.2% (active)
10,COc1cccc(C(=O)NNC(=O)c2ccccc2Br)c1,8.8%
11,CC(C)(C)C(=O)CCN1C(=O)C2(OCCO2)c2ccccc21,30%
12,Cc1ccc(C2CC(=O)NC(SCC(=O)OCc3ccccc3)=C2C#N)o1 (stereo not given),82.5% (active)
13,Cc1cccc(N2C(=O)C3C(c4ccccc4)OC4(C(=O)c5ccccc5C4=O)C3C2=O)c1 (stereo not given),-10.6%
14,Cc1cc(S(=O)(=O)NC2CCCCC2)ccc1OCC(=O)NCc1cccnc1,20.8%
15,COc1cc2c(cc1OC)C(c1ccncc1)CC(=O)N2 (stereo not given),16.4%
16,Cn1c(/C(C#N)=C2/CCCCCN2)nc2ccccc21,47.6%
17,CCOC(=O)Cc1csc(NC(NC(=O)OCC)(C(F)(F)F)C(F)(F)F)n1,13.5%
18,C=CCn1c(SCc2c(C(=O)OC)sc(N)c2C(=O)OC)nnc1-c1ccc(Cl)cc1,57.1% (active)
19,Cc1ccc(Cn2c(NC(=O)c3ccco3)nc3ccccc32)cc1,-9.7%
20,CC(N=Cc1nc(-c2ccccc2)oc1O)c1ccccc1 (stereo not given),71.8% (active)
21,O=C(CCOc1ccccc1)NCc1ccccc1,57.6% (active)
22,O=C(Nc1ccccc1F)C1C2C=CC3(O2)C1C(=O)N(c1cccnc1)C3C(=O)NC1CCCCC1 (stereo not given),-8.2%
23,O=C(Nc1nccs1)C1CCCN1S(=O)(=O)c1cccc2cccnc12 (stereo not given),54.2% (active)
24,C=CCn1c(Oc2ccc(C(=O)OC)cc2)nc2c1c(=O)n(C)c(=O)n2C,5.6%

row,SMILES,inhibition
1,COc1ccc(C2C(C(=O)N3CCN(c4ccc(OC)cc4)CC3)c3ccccc3C(=O)N2C)cc1 (stereo not given),2.6%
2,CSCCC(NC(=O)COc1ccccc1)C(=O)OCC(=O)c1cc2ccccc2o1 (stereo not given),28.3%
3,CCCN1C(=O)C(NS(=O)(=O)c2ccc(N)cc2)(C(F)(F)F)C(C(=O)OC)=C1C (stereo not given),6.9%
4,COc1ccc(OC)c(NC(=O)CCN2CCC(C)CC2)c1,89.8% (active)
5,Cc1cccc(N(CC(=O)N=Nc2c(O)[nH]c3ccccc23)S(C)(=O)=O)c1C,33.6%
6,O=C(NCCN1C(=O)C2C3C=CC(C3)C2C1=O)Nc1ccccn1 (stereo not given),-10.2%
7,Cc1nc2c(-c3ccc(F)cc3)c(C)nn2c(C)c1CCC(=O)NCc1ccco1,41.7%
8,Cc1cccc(Cn2c(SCCO)nc3c2c(=O)n(C)c(=O)n3C)c1,51.7% (active)
9,CC(C)C(NC(=O)c1ccc(Cl)cc1)C(=O)O (stereo not given),-19.4%
10,CCOC(=O)/C=c1\s/c(=C\c2ccccc2OC)c(=O)n1CC(=O)N1CCOCC1,-9.3%
11,O=C1c2ccccc2C(=O)c2c1cccc2N1CCN(CCO)CC1,1.4%
12,CCCc1nc2ccccc2c(=O)n1NC(=O)c1c(O)c2ccccc2[nH]c1=O,-11.7%
13,C=C(C)COc1ccc(-c2n[nH]c(C)c2-c2ccccc2)c(O)c1,33.7%
14,Cc1cc(C)c(S(=O)(=O)N2C=CC(C(F)(F)F)=NCC2)c(C)c1,19%
15,CCOc1cc(S(=O)(=O)NCc2ccc3c(c2)OCO3)ccc1F,91.8% (active)
16,O=C(Cn1c(=O)n(Cc2ccco2)c(=O)c2ccccc21)NCC1CCCO1 (stereo not given),7.3%
17,COCCOC(=O)C1=C(C)N=c2s/c(=C\c3cccs3)c(=O)n2C1c1cccs1 (stereo not given),45.2%
18,COc1cccc(C(=O)Nc2c3c(nn2-c2cccc(C)c2C)CS(=O)(=O)C3)c1OC,-2.2%
19,CCOC(=O)c1cc2n(c1C)-c1ccccc1C2=O,17.8%
20,O=C1c2ccccc2C(=O)N1c1ccccc1S(=O)C(F)(F)F (stereo not given),6.6%
21,CC1CCCCC1NC(=O)CCS(=O)(=O)c1cccc2nonc12 (stereo not given),27.7%
22,O=C(c1ccc(S(=O)(=O)N2CCOCC2)cc1)N1CCN(c2ccccc2)CC1,-4.7%
23,COc1cc(-c2nc(-c3ccncc3)no2)cc(OC)c1OC,83.6% (active)
24,COc1ccc(C)c(Cn2c(-c3nonc3N)nc3ccccc32)c1,18.5%

row,SMILES,inhibition
1,CCOC(=O)c1c(NC(=O)CSc2nnc(C)c(=O)[nH]2)sc2c1CCC2,-11.3%
2,COc1cc(C2C(C(=O)c3sc(C)nc3C)=C(O)C(=O)N2CCN(C)C)cc(OC)c1OC (stereo not given),76.7% (active)
3,COc1ccc(CCNC(=O)c2cc(-c3ccc4c(c3)OCO4)on2)cc1OC,-2.7%
4,Cc1cccc(N(CC(=O)N2CCOCC2)S(C)(=O)=O)c1,3.3%
5,Cc1cccc(C)c1NC1=NC(=S)N(c2ccc(N(C)C)cc2)C1(C)C,-1%
6,c1ccc(CSCCc2ccncc2)cc1,99.8% (active)
7,Cc1nc2ccc(S(=O)(=O)NCC(=O)O)cc2s1,-10.3%
8,CCOC(=O)CCCNC(=O)CN1C(=O)NC(CCc2ccccc2)C1=O (stereo not given),-2.6%
9,O=C1c2ccncc2C(=O)N1C1CCCCC1,-1.7%
10,COc1ccc(N2CCN(C3CC(=O)N(c4ccc5c(c4)OCCO5)C3=O)CC2)cc1 (stereo not given),9.7%
11,O=C(COc1ccc(Cl)cc1)N1CCN(c2cccc(C(F)(F)F)c2)CC1,41.1%
12,CCCOC(=O)Nc1sc2c(c1C(=O)OCC)CCC2,-7.3%
13,CCCNC(=O)c1c(N)n(-c2ccc(S(N)(=O)=O)cc2)c2nc3ccccc3nc12,-13.2%
14,CC(=NCC1CCCO1)c1c(O)[nH]c(=O)[nH]c1=O (stereo not given),-7.7%
15,COc1ccc2c(c1)SC(C)CC2=O (stereo not given),79.6% (active)
16,CC(C)CCn1c(CN(C)Cc2ccccc2)nc2c1c(=O)n(C)c(=O)n2C,42.8%
17,CCOC(=O)N1CCC(NC(=O)Cc2cn(C)c3ccccc23)CC1,-8.8%
18,O=C(COc1ccc(Cl)cc1)NCCSc1ccccc1,14.6%
19,CCOC(=O)c1sc(=S)n(-c2cccc(OC)c2)c1N,31.5%
20,NC(=O)CSC1=Nc2ccccc2C2=NC(CCC(=O)NCc3ccc(F)cc3)C(=O)N12 (stereo not given),47.9%
21,CC1=C(C(=O)OCc2ccccc2)C(c2ccco2)n2ncnc2N1 (stereo not given),90.2% (active)
22,CCN1CCN(c2ccc([N+](=O)[O-])cc2C(=O)c2ccc(Cl)cc2)CC1,5.8%
